Source: PubChem (National Center for Advancing Translational Sciences (NCATS))
Compounds with a hit are over-represented: about 19% of the library has one in this group of screens.
uPA surface inh – inhibitors of cell surface uPA generation | actives 0.31% (n = 330,000) | cell surface uPA generation assay, qHTS | Potency, µM (top dose mostly 38.3 µM), for inactives: at the top dose activity change, negative = inhibition, usual class: inhibitors | AID 540303; active = well fitted inhibition curve with a large enough effect; inconclusive = small, poorly fitted or top-dose-only effect; inactive = no such curve, though single readings can be large or run the other way; tested in mouse RAW 264.7 cells; note: potency is the fitted concentration of half-maximal effect; nearly all actives have a fitted effect of over 55% in size
DT40 TDP1 CPT – growth inhibition of DT40 Tdp1-/-;hTDP1 cells with camptothecin (screen for TDP1 inhibitors). chicken DT40 Tdp1-/-;hTDP1 cells + 20 nM CPT, ATP luminescence, 48 h. Potency, µM (highest dose often 46.2 µM), for inactives: top-dose activity change, negative = growth inhibition, usual class: inhibitors. actives 12% (n = 420,000). AID 686979; note: potency is the fitted concentration of half-maximal effect; nearly all actives have a fitted effect of over 55% in size
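Cell growth measured by CellTiter-Glo luminescence after a minimum 48 h, 37 C compound exposure with 20 nM CPT in Tdp1-knockout DT40 cells stably expressing hTDP1, seeded 400/well; qHTS titration format.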
HT1080 IDH1KD tx – toxicity to HT-1080 IDH1 knockdown cells (counter line); HT-1080 IDH1 knockdown viability, ATP luminescence, 48 h; Potency, µM (titrated, usually from 46.1 µM), without a hit: at the top dose activity, negative = toxicity, hits mostly cytotoxic; actives 2% (n = 360,000); AID 686971;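 note: potency is the fitted concentration of half-maximal effect; 0% = DMSO wells and -100% = cell-free medium wells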
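Luminescent ATP read-out (CellTiter-Glo, 10 min at room temperature) after 48 h compound exposure at 37 °C gave viability of IDH1-knockdown HT-1080 cells. Activity was normalised to DMSO and cell-free wells, then fitted as concentration-response curves.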
HT1080-NT tox – kills 2HG-producing HT-1080-NT fibrosarcoma cells; HT-1080-NT fibrosarcoma viability, CellTiter-Glo ATP luminescence, 48 h; Potency, µM (highest dose often 46.1 µM), for inactives: at the highest dose activity, negative = less viability, usual class: cytotoxic; actives 1.6% (n = 360,000); AID 686970;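 note: NT is the 2HG producing partner of a matched IDH1 knockdown line; potency is the fitted concentration of half-maximal effect; 0% = DMSO-treated cells and -100% = media-only wells without cells; nearly all actives have a fitted effect of over 55% in size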
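Viability by CellTiter-Glo luminescence after 48 h compound exposure at 37C of HT-1080-NT cells (750/well, RPMI, 5% FBS). % activity scaled between DMSO wells and medium-only wells, then curve-fitted and categorized by curve class.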
DT40 TDP1 no CPT – qHTS for Inhibitors of human tyrosyl-DNA phosphodiesterase 1 (TDP1): qHTS in cells in absence of CPT. Potency, µM (top dose mostly 46.2 µM), for inactives: at the top dose activity change, negative = growth inhibition, actives largely listed as inhibitors. actives 15% (n = 420,000). DT40 Tdp1-/- hTDP1 cells, no CPT, ATP luminescence, 48 h; note: potency is the fitted concentration of half-maximal effect; nearly all actives have a fitted effect of over 55% in size
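Growth kinetics read by CellTiter-Glo luminescence after ≥48 hr at 37 °C. Cells: DT40 Tdp1-/- stably carrying human TDP1, 400 per well, compound exposure in the absence of CPT (DMSO vehicle).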
IL-1B inflam inh – blocks inflammasome-driven IL-1 beta release; activity change, % at 57.5 µM; THP-1 LPS/ATP IL-1B secretion, AlphaLISA, 16 h; stronger effect = lower value; actives 4.7% (n = 360,000); in the data active = activity change below about -50%; inconclusive = mostly about -30% to -49%
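THP-1 cells pretreated 1 hr with compounds (up to 57.5 uM final), then stimulated with LPS (250 ng/mL final) plus ATP (1.25 mM final); secreted IL-1B measured by AlphaLISA after 16 hr, decreased signal indicating inhibition.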
Active calls of the source: *; ! = not confirmed by another sample; [ ] = remark or other dose. Unless noted, calls come from the whole dose curve; as a rule, active = well fitted curve in the direction sought with a large enough effect; inconclusive = small, poorly fitted or top-dose-only effect, or another doubt; inactive = no such curve, though single readings can be large; an effect the other way counts as inactive or inconclusive. Unless noted, % is set by controls: 0 for no effect and ±100 for the full control effect.

How did Cc1ccc(C)c(N(C(=O)c2nsc(Cl)c2Cl)C(C(=O)NC2CCCC2)c2ccc(O)cc2)c1 (stereo not given) do in these assays?
uPA surface inh: 7%; DT40 TDP1 CPT: inconclusive; HT1080 IDH1KD tx: -16%; HT1080-NT tox: -24%; DT40 TDP1 no CPT: inconclusive; IL-1B inflam inh: -71*

Results for Cc1nc2ccc(Cc3ccc4nc(C)[nH]c4c3)cc2[nH]1 ?
uPA surface inh: -6%; DT40 TDP1 CPT: 26µM*; HT1080 IDH1KD tx: -8%; HT1080-NT tox: -14%; DT40 TDP1 no CPT: inconclusive; IL-1B inflam inh: 9

How did C=CCc1ccc(OCc2ccc(C(=O)Nc3ccc(NC(C)=O)cc3)o2)c(OC)c1 do in these assays?
uPA surface inh: 1%; DT40 TDP1 CPT: inconclusive; HT1080 IDH1KD tx: -11%; HT1080-NT tox: -7%; DT40 TDP1 no CPT: 16µM*!; IL-1B inflam inh: 10

Results for CCOC(=O)N1CCC2(CC1)OC(=O)C(C)=C2C(=O)NCc1cccc(F)c1 ?
DT40 TDP1 CPT: -5%; DT40 TDP1 no CPT: inconclusive

How did O=[N+]([O-])c1ncn(Cc2ccccc2Cl)n1 do in these assays?
uPA surface inh: -3%; DT40 TDP1 CPT: 1%; HT1080 IDH1KD tx: 13%; HT1080-NT tox: 8%; DT40 TDP1 no CPT: 2%; IL-1B inflam inh: 31

Results for O=C(CN1CCCc2ccccc21)N/N=C/c1ccc(O)cc1O ?
uPA surface inh: -14%; DT40 TDP1 CPT: inconclusive; HT1080 IDH1KD tx: inconclusive; HT1080-NT tox: inconclusive; DT40 TDP1 no CPT: 16µM*; IL-1B inflam inh: 102

What do the screens show for `CC1=C(C(=O)Nc2ccc(C)cc2C)C(c2ccccc2[N+](=O)[O-])n2ncc(C(=O)Nc3ccccc3)c2N1` (stereo not given)?
DT40 TDP1 CPT: inconclusive; DT40 TDP1 no CPT: 26µM*

What do the screens show for `CN(CC(=O)NC(=O)NCc1ccccc1)Cc1ccc(Cl)c(Cl)c1`?
uPA surface inh: 6%; DT40 TDP1 CPT: 21µM*; HT1080 IDH1KD tx: 0%; HT1080-NT tox: 0%; DT40 TDP1 no CPT: 29µM*; IL-1B inflam inh: 6

What do the screens show for `COC(=O)CSc1nc2sc3c(c2c(=O)n1Cc1ccccc1)CCC(C(C)(C)C)C3` (stereo not given)?
DT40 TDP1 CPT: -4%; DT40 TDP1 no CPT: -13%

Results for COc1cc(CNCc2ccc(OC)c(OC)c2OC)cc(OC)c1 ?
DT40 TDP1 CPT: 18µM*; HT1080 IDH1KD tx: inconclusive; HT1080-NT tox: 0%; DT40 TDP1 no CPT: 21µM*; IL-1B inflam inh: inconclusive

Results for CN(C)CCCN(C(=O)c1ccco1)c1nc2ccc(Cl)cc2s1 ?
uPA surface inh: 2%; DT40 TDP1 CPT: 18µM*; HT1080 IDH1KD tx: 18µM*; HT1080-NT tox: inconclusive; DT40 TDP1 no CPT: 16µM*; IL-1B inflam inh: -16

What do the screens show for `CSc1ccc(C2C(C#N)=C(N)Oc3cc4c(cc32)OCO4)cc1` (stereo not given)?
uPA surface inh: inconclusive; DT40 TDP1 CPT: 21µM*; HT1080 IDH1KD tx: inconclusive; HT1080-NT tox: 18µM*; DT40 TDP1 no CPT: inconclusive; IL-1B inflam inh: -18

What do the screens show for `COc1ccc(-c2sc3cc4c(cc3c2C#Cc2cncn2C)OCO4)cc1`?
uPA surface inh: 5%; DT40 TDP1 CPT: 26µM*; HT1080 IDH1KD tx: -1%; HT1080-NT tox: -1%; DT40 TDP1 no CPT: 15µM*; IL-1B inflam inh: -4

What do the screens show for `COc1ccc(CNCc2cccc(C)c2)cc1`?
uPA surface inh: -4%; DT40 TDP1 CPT: -28%; HT1080 IDH1KD tx: -25%; HT1080-NT tox: -4%; DT40 TDP1 no CPT: inconclusive; IL-1B inflam inh: -11

Results for COc1cc(NC(=O)c2ccc(-c3ccnn3C)c3ccoc23)cc(OC)c1OC ?
DT40 TDP1 CPT: inconclusive; HT1080 IDH1KD tx: 1%; HT1080-NT tox: 29%; DT40 TDP1 no CPT: 21µM*; IL-1B inflam inh: -7

Results for COCCN(Cc1ccc(C)cc1)C(=O)[C@H]1O[C@@H](n2cnc3c(N)ncnc32)[C@H](O)[C@@H]1O ?
DT40 TDP1 CPT: 20%; HT1080 IDH1KD tx: 20%; HT1080-NT tox: 17%; DT40 TDP1 no CPT: 13%; IL-1B inflam inh: 0

Results for COc1ccc(S(=O)(=O)N2CCN(c3nn(C)c(=O)n(C)c3=O)CC2)cc1 ?
uPA surface inh: 8%; DT40 TDP1 CPT: inconclusive; HT1080 IDH1KD tx: 0%; HT1080-NT tox: 3%; DT40 TDP1 no CPT: 16µM*; IL-1B inflam inh: 15

Results for Cc1cccc(C)c1NC(=O)C(c1ccccc1)N1CCC2(CC1)OCCO2 (stereo not given) ?
uPA surface inh: 1%; DT40 TDP1 CPT: -9%; HT1080 IDH1KD tx: -3%; HT1080-NT tox: -2%; DT40 TDP1 no CPT: -18%; IL-1B inflam inh: -8

Results for COc1cc([C@@H]2CC=C(C(=O)O)CN2S(=O)(=O)c2ccc(C)cc2)cc(OC)c1OC ?
uPA surface inh: 1%; DT40 TDP1 CPT: 4%; HT1080 IDH1KD tx: 12%; HT1080-NT tox: 12%; DT40 TDP1 no CPT: -1%; IL-1B inflam inh: 4

What do the screens show for `Cc1[nH]c2ccccc2c1CCN(Cc1cccs1)C(=S)Nc1ccccc1`?
uPA surface inh: 10%; DT40 TDP1 CPT: inconclusive; HT1080 IDH1KD tx: -5%; HT1080-NT tox: 2%; DT40 TDP1 no CPT: inconclusive; IL-1B inflam inh: -20

Results for COC(=O)c1ccc(Cl)cc1NC(=O)N(Cc1ccc(OC)cc1)C1CCN(C(C)=O)CC1 ?
DT40 TDP1 CPT: inconclusive; DT40 TDP1 no CPT: 7.3µM*

How did O=C(Nc1ccc2nc(SCC(=O)N3CCCC3)sc2c1)c1ccc(F)cc1 do in these assays?
DT40 TDP1 CPT: -4%; DT40 TDP1 no CPT: -19%

Results for CCCCn1c(-c2ccc(S(=O)(=O)N3CCOCC3)cc2)csc1=Nc1ccccc1 ?
DT40 TDP1 CPT: 13µM*; DT40 TDP1 no CPT: 15µM*

What do the screens show for `COc1ccccc1-c1cn(CC[C@H]2CC[C@@H](NS(=O)(=O)c3ccccc3C)[C@@H](CO)O2)nn1`?
DT40 TDP1 CPT: inconclusive; HT1080 IDH1KD tx: 1%; HT1080-NT tox: -2%; DT40 TDP1 no CPT: inconclusive; IL-1B inflam inh: -8

How did COc1ccc(NC(=O)CN(C)C(=O)c2cccc(S(=O)(=O)Nc3ccccc3Cl)c2)cc1 do in these assays?
uPA surface inh: -3%; DT40 TDP1 CPT: -11%; HT1080 IDH1KD tx: 3%; HT1080-NT tox: 9%; DT40 TDP1 no CPT: 5%; IL-1B inflam inh: -11

What do the screens show for `CCOc1ccccc1C(=O)Nc1ccc(-n2nncc2-c2ccccc2)cc1`?
DT40 TDP1 CPT: inconclusive; DT40 TDP1 no CPT: 23µM*

How did CC1C(=O)N2CCCc3cc(S(=O)(=O)NCc4ccccc4Cl)cc1c32 (stereo not given) do in these assays?
uPA surface inh: -4%; DT40 TDP1 CPT: inconclusive; HT1080 IDH1KD tx: -1%; HT1080-NT tox: 1%; DT40 TDP1 no CPT: -2%; IL-1B inflam inh: 42

What do the screens show for `CCCCCCCCCCCCC/C=C/[C@@H](O)[C@H](CO)N(C)C`?
DT40 TDP1 CPT: -2%[4.12 µM]; DT40 TDP1 no CPT: 1%[4.12 µM]
